# Assay results from PubChem BioAssay AID485281 (National Center for Advancing Translational Sciences (NCATS), 2010).
# Hit rate of the full screen: of about 350,000 compounds, about 260 (0.074%) were called active. Inconclusive results (about 8%) are left out. The list comes from a sample in which actives are over-represented; it also holds similar structures and randomly drawn compounds. Values without a mark were called inactive. Calls follow the shape of the dose curve; as a rule, active = well fitted inhibition curve with a large enough effect; inconclusive = small, poorly fitted or top-dose-only effect; inactive = no such curve, though single readings can be large or run the other way.
# Target: Ferritin light chain (Equus caballus) (UniProt P02791)
# Assay: qHTS Assay for Identification of Novel General Anesthetics; also: nearly all actives have a fitted effect of over 20% in size
# Conditions: apoferritin/1-aminoanthracene competitive binding, fluorescence; series mostly up to 77.5 µM; activity change, negative = displacement: at the top concentration
# Excerpt: Source: NIH Chemical Genomics Center [NCGC]
# Assay Submitter: Roderic Eckenhoff, University of Pennsylvania
# Screening Center PI: Christopher P. Austin, NIH
# Probe Development: NIH Chemical Genomics Center [NCGC]
# Anesthetic development has remained a largely empirical process. There are growing concerns about the cognitive effects of known general anesthetics and acceleration of the onset of neurodegenerative disease. The compounds' toxicity and multiple specific binding targets in the mammalian brain [4] has made them less attractive as drug leads. In this assay, a GABAergic mimetic model system, apoferritin and a profluorescent 1-aminoanthracene ligand (1-AMA), was used to construct a competitive binding assay for identification of novel general anesthetics. The assay was validated for 1-AMA using other known anesthetics, such as isoflurane (CID:3763) and propofol (CID: 4943), [6].
# [1] S.L. Bianchi, T. Tran, C. Liu, S. Lin, Y. Li, J.M. Keller, R.G. Eckenhoff, and M.F. Eckenhoff, Brain and behavior changes in 12-month-old Tg2576 and nontransgenic mice exposed to anesthetics. Neurobiol Aging 29 (2008) 1002-10.
# [2] Z. Xie, Y. Dong, U. Maeda, R.D. Moir, W. Xia, D.J. Culley, G. Crosby, and R.E. Tanzi, The inhalation anesthetic isoflurane induces a vicious cycle of apoptosis and amyloid beta-protein accumulation. J Neurosci 27 (2007) 1247-54.
# [3] P. Honegger, and J.M. Matthieu, Selective toxicity of the general anesthetic propofol for GABAergic neurons in rat brain cell cultures.
# [4] M.F. Eckenhoff, K. Chan, and R.G. Eckenhoff, Multiple specific binding targets for inhaled anesthetics in the mammalian brain. J Pharmacol Exp Ther 300 (2002) 172-9.
# [5] C.A. Butts, J. Xi, G. Brannigan, A.A. Saad, S.P. Venkatachalan, R.A. Pearce, M.L. Klein, R.G. Eckenhoff, and I.J. Dmochowski, Identification of a fluorescent general anesthetic, 1-aminoanthracene. Proc Natl Acad Sci U S A 106 (2009) 6501-6.
# [6] W.A. Lea, J. Xi, A. Jadhav, L. Lu, C.P. Austin, A. Simeonov, and R.G. Eckenhoff, A high-throughput approach for identification of novel general anesthetics. PLoS One 4 (2009) e7150.
# Three uL of reagents (free 1-AMA (50% saturated solution of 1-aminoanthracene
# in PBS) in columns 3, 4 as negative control and 1-AMA/apoferritin mixture (10 uM horse-spleen apoferritin in 50% saturated 1-aminoanthracene in PBS) in columns 1, 2, 5-48) was dispensed into 1536-well Greiner black assay plates. Compounds (23 nL) were transferred via Kalypsys pintool equipped with 1,536-pin array (10 nL slotted pins, V&P Scientific, San Diego, CA). Titration of the positive control, propofol, were delivered via pin transfer from separate control plates to the 2nd column of each assay plate. The starting concentration of the control, dissolved in DMSO, was at 160 mM, followed by two-fold dilution points in duplicate, for a total of 16 concentrations. The plates were incubated for 10 min at room temperature, and then read on an EnVision HTS multilabel reader (Perkin-Elmer, Waltham, MA) (end point read, 3 min/plate) using Fura2 BFP excitation filter (380 nm, bandwidth 10 nm) and fluorescein emission filter (535 nm, bandwidth 25 nm) set. A LANCE/DELFIA dichroic mirror with a cutoff wavelength at 400 nm was used to maximize signal accuracy and strength. Vehicle-only plates, with DMSO being pin-transferred to the entire column 5-48 compound area, were inserted uniformly at the beginning and the end of each library in order to monitor for and record any shifts in the background. Activity was computed as the normalized fluorescence response relative to free 1-AMA and 1-AMA/apoferritin complex values. Concentration-effect relationships were derived by using curve fitting algorithms developed in-house (http://ncgc.nih.gov/pub/openhts/). A four parameter Hill equation was fitted to the concentration-response data by minimizing the residual error between the modeled and observed responses.
# % is scaled to controls: 0 for no effect and ±100 for the full control effect; potency is read from the fitted curve at half-maximal effect.
# Chain of Ferritin light chain (Equus caballus) (P02791 2-175 limits assumed): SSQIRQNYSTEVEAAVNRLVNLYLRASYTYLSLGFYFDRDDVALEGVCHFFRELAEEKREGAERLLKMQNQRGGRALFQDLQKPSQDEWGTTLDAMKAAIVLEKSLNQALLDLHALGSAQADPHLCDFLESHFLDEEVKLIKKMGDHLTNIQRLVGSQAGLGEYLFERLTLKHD
Compound,"activity change, negative = displacement [%]",Potency
CC(=O)N1CCCc2cc(S(=O)(=O)N3CCC(C(=O)NCc4ccc(C)cc4)CC3)ccc21,-10.5,–
COc1ccc(-c2noc(-c3ccc(N4CCN(c5ccccc5)CC4)c([N+](=O)[O-])c3)n2)cc1OC,-8.01,–
Cc1cc(=O)[nH]c(SCC(=O)N2c3ccccc3CC2C)n1 (stereo not drawn),–,14.1 µM (active)
Cc1cc(=O)n(CC(=O)Nc2cccc([N+](=O)[O-])c2)c(-n2nc(C)cc2C)n1,-3.5,–
O=S(=O)(NCCc1nnc2ccc(SCc3ccc(Cl)cc3Cl)nn12)c1ccccc1,–,17.8 µM (active)
COC(=O)c1cc(OCC(=O)NC2CCCc3ccccc32)cc(C(=O)OC)c1 (stereo not drawn),0.832,–
COc1ccc2c(c1)CCc1c(C(=O)Nc3cc(C)ccc3O)noc1-2,-8.63,–
O=C(CSc1nc(-c2cccc(F)c2)[nH]c1-c1ccccc1)Nc1ccc2c(c1)OCO2,37.9,–
CCc1ccc(NC(=O)c2sc3nc4c(cc3c2N)CN(CC)CC4)cc1,-8.24,–
CCCn1c2ccccc2c2cnn(CC(=O)N(CC)c3cc(C)ccc3C)c(=O)c21,-5.87,–
COCCNS(=O)(=O)c1cc(-c2nn3c(C)nnc3c3ccccc23)ccc1C,-12.8,–
COc1ccc(CNC(=O)CCc2c(C)nn(-c3ccc(N4CCCC4)nn3)c2C)cc1,-8.08,–
CCc1ccc(NC(=O)c2cc3c(=O)n(Cc4cccnc4)ccc3nc2C)cc1,-2.71,–
Cc1cc(C(=O)Nc2cccc(C(F)(F)F)c2)c2c(C)nn(-c3cccc(F)c3)c2n1,52.9,–
CCOc1ccc(NC(=O)CCc2c(C)nn(-c3ccc(N4CCCC4)nn3)c2C)cc1,42.2,–
CCOC(=O)c1ccc(CN(Cc2ccccc2)S(=O)(=O)c2ccc(Cl)cc2)cc1,52.1,–
CCOc1ccccc1C(=O)Nc1ccc2c(c1)N(C)C(=O)c1ccccc1S2,-13.2,–
CCn1c(C)c(C)c2cc(C(=O)NCCc3cc(OC)ccc3OC)ccc21,-2.71,–
O=c1cc(-c2ccccc2)n2c(SCc3ccccc3)nnc2[nH]1,44,–
COc1cc(OC)c(C(=O)N2CCCC2)cc1OC,-10.8,–
COc1ccc(-c2cccc(NS(=O)(=O)c3cc(C)c(OC)c(C)c3C)c2)nn1,-14.2,–
O=C(NCC(c1cccnc1)N1CCc2ccccc21)c1cccc(C(F)(F)F)c1 (stereo not drawn),-10,–
Cc1cc(C)cc(-n2ccnc2SCC(=O)Nc2nc3ccccc3s2)c1,60.5,–
CCOc1ccc(C(=O)/C=C/c2cn(CC(O)CN3CCCCCC3)c3ccccc23)cc1 (stereo not drawn),-7.92,–
Cc1cccc(NC(=O)C2CCN(S(=O)(=O)c3c(C)noc3/C=C/c3ccco3)CC2)c1,-8.73,–

Compound,"activity change, negative = displacement [%]",Potency
Cc1ccc(CN2CCc3nc(N4CCN(C)CC4)ncc3C2)cc1,11.3,–
Cc1cccc(N2CCN(c3ccc(C(=O)O)cc3NC(=O)c3ccccc3F)CC2C)c1 (stereo not drawn),-15.5,–
CCOCCc1nn2c(=O)cc(COC(=O)CNC(=O)c3ccc(C(C)(C)C)cc3)nc2s1,-16.9,–
CCN(CC)c1ccc(NC(=O)CN2CCN(CC(=O)Nc3ccc(Cl)cc3)CC2)cc1,-11,–
CCOC(=O)Cn1c(=O)n(C2CCCCC2)c2nc(-c3cccc(OC)c3)nc(C(N)=O)c21,8.75,–
CN(C(=O)CSc1nc2ccccc2n1Cc1ccccc1C#N)c1ccccc1,78.3,–
CCCCN(CC)C(=O)c1c[nH]c2ccc(S(=O)(=O)Nc3cccc(OC)c3)cc2c1=O,-15.8,–
Cc1ccc(-c2nnc(SCC(=O)NCc3ccccc3)nc2-c2ccc(C)cc2)cc1,-7.43,–
COc1ccc(OCC(=O)Nc2cccc(C(=O)OCc3cc(=O)n4nc(C)sc4n3)c2)cc1,52.4,–
O=C(NCC12CC3CC(CC(C3)C1)C2)c1cc2nc(-c3ccccc3)cc(C(F)(F)F)n2n1,-6.46,–
Cc1cccc(C(=O)Nc2ccc(-c3nc4ccccc4s3)c(C)c2)c1,-9.88,–
Cc1ccc(SCC(=O)Nc2ccc3oc(-c4ccccc4F)nc3c2)cc1,-11.2,–
COc1ccc2[nH]c3c(c2c1)CCN(C(=O)CCC1CCCC1)C3c1ccc(F)cc1 (stereo not drawn),9.86,–
Cc1ccc(C)c(NC(=O)CSC2=Nc3ccccc3N=C(c3ccc(F)cc3)C2)c1,-1.36,–
COc1ccc(Nc2cc(C(=O)NCCCN(C)c3ccccc3)c3ccccc3n2)c(OC)c1,50,–
CCN(CC)S(=O)(=O)c1nnc(NC(=O)COc2ccccc2Cl)s1,-19.9,–
CCCCc1nn2c(=O)cc(COC(=O)c3ccc(NC(=O)c4ccccc4C)cc3)nc2s1,-0.216,–
COc1ccc(NC(=O)CSc2nccn2Cc2ccc3c(c2)OCO3)cc1,-10.6,–
Cc1ccc2nc(CN3CCN(S(=O)(=O)c4ccc(C)c(C)c4)CC3)oc2c1,-10.2,–
CC1=C(C(=O)OCC2CCCCC2)C(c2c(F)cccc2Cl)CC(=O)N1 (stereo not drawn),-17.3,–
CCOC(=O)c1ccc(NC(=O)c2c(NCc3cccs3)sc3c2CCCC3)cc1,7.21,–
COc1ccc(-n2ccn(CC(=O)Nc3ccc(C)c(C)c3)c(=O)c2=O)cc1OC,-4.83,–
Cc1cccc(C(=O)Nc2ccc(S(=O)(=O)N3CCCCC3c3cccnc3)cc2)c1 (stereo not drawn),8.01,–
CCC(=O)N1CCc2cc(S(=O)(=O)NC(C(=O)NCCc3ccc(C)cc3)C(C)C)ccc21 (stereo not drawn),-8.37,–
Cc1ccc(-n2ncc3c(NCCCn4ccnc4)ncnc32)cc1Cl,-2.7,–

Compound,"activity change, negative = displacement [%]",Potency
COc1cc(OC)c(NC(=O)N2CC3CCCN3c3ccccc32)cc1Cl (stereo not drawn),-13.5,–
Cc1ccc(-c2nc(SCc3ccc(Br)cc3)n3[nH]c(=O)cc3n2)cc1,2.21,–
CCOC(=O)c1scc(-c2ccccc2)c1S(=O)(=O)Nc1ccccc1F,57.3,–
CN(C)CCCn1c(-c2ccc(Cl)cc2)csc1=Nc1ccccc1,9.73,–
CCOc1ccc(NC(=O)c2c(NC(=O)Cc3ccccc3)sc3c2CCCCC3)cc1,-5.25,–
c1ccc2c(NC3C4CC5CC(C4)CC3C5)nc(N3CCOCC3)nc2c1 (stereo not drawn),89.7,–
Cc1nc2nc(NCc3cccc(Br)c3)[nH]n2c(=O)c1Cc1ccccc1,-2.1,–
O=C(CCc1nc(CN2CCN(S(=O)(=O)c3ccc(Br)cc3)CC2)no1)N1CCCCC1,-9.1,–
CCOC(=O)c1cnc2c(C)cc(C)cc2c1Nc1ccc(N2CCOCC2)cc1,-13.5,–
CC(C)c1ccc(NC(=O)Cn2c3ncccc3c(=O)n2-c2ccccc2)cc1,2.35,–
CCN(CCCNC(=O)c1ccc(Sc2ccc(C)cc2)c(NC(C)=O)c1)c1cccc(C)c1,8.6,–
O=C(O)c1ccccc1-c1ccccc1C(=O)NCCc1ccccc1,-2.83,–
Cc1ccc(F)c(NC(=O)CCc2ccccc2)c1,–,12.6 µM (active)
Nc1nonc1C(=O)NCCc1ccccc1,–,17.8 µM (active)
CCOCCCn1c(SCC(=O)Nc2ccc(CC)cc2)nc2ccccc2c1=O,-9.21,–
COc1ccc(C2C(=O)N(C3CCCCC3)CC(=O)N2Cc2ccccc2Cl)cc1OC (stereo not drawn),-5.68,–
O=C1CCCc2cc(S(=O)(=O)N3CCCC(C(=O)NCc4ccccc4)C3)ccc2N1 (stereo not drawn),-3.62,–
CCOC(=O)C1CCN(c2csc3ccc(C)cc3c2=O)CC1,-6.57,–
CCOc1ccc(CN2CCNC(=O)C2CC(=O)NCCCC2CCCC2)cc1 (stereo not drawn),–,31.6 µM (active)
O=C(CN1c2ccccc2S(=O)(=O)c2ccccc21)Nc1cccc(C(F)(F)F)c1,8.17,–
CC(Nc1ccc(-c2nc(-c3ccco3)no2)cc1[N+](=O)[O-])c1ccccc1 (stereo not drawn),-15.1,–
Nc1ccc(C(=O)OCC(=O)NC2CCS(=O)(=O)C2)cc1[N+](=O)[O-] (stereo not drawn),-8.39,–
Cc1cccc2nc(-c3ccc(Cl)s3)c(Nc3ccc4c(c3)OCCO4)n12,58.8,–
Cc1ccccc1CNC(=O)C(=O)NCC(c1cccs1)S(=O)(=O)c1cccs1 (stereo not drawn),46.9,–
O=C(NCCNc1ccccc1[N+](=O)[O-])c1ccccc1F,-17.2,–

Compound,"activity change, negative = displacement [%]",Potency
COc1ccc(CCNC(=O)CCCCn2c(=O)c3ccccc3n(Cc3ccccc3C)c2=O)cc1OC,23.4,–
CCOC(=O)CN1C(C(=O)c2ccccc2)=C(OC(=O)C(C)(C)C)c2ccccc2S1(=O)=O,-5.44,–
Cc1c(NC(=S)NCc2ccc(F)cc2)cccc1[N+](=O)[O-],-8.7,–
COc1ccc(-c2nc3nc(C)cc(C)n3c2Nc2c(C)cccc2C)cc1,275,–
NC(=O)Nc1ccccc1C(=O)NCCc1ccccc1,6.37,–
COc1ccc(C2Sc3ccccc3NC3=C2C(=O)c2ccccc23)c(OC)c1OC (stereo not drawn),-0.239,–
Cc1ccc(C(=O)N2CCCC2)c(F)c1F,-14.7,–
CN1CCN(c2oc(-c3ccc(COc4ccc(Cl)cc4)o3)nc2C#N)CC1,-7.72,–
Cc1c(-c2nsc(NC(=O)c3cccc(Cl)c3)n2)nnn1-c1ccccc1C(F)(F)F,-23.3,–
COc1ccccc1N1CCN(CCCNC(=O)c2cnn(-c3ccccc3Cl)c2C2CCN(C(=O)OC(C)(C)C)CC2)CC1,-12.6,–
COc1cc2nc(SCc3ccc(F)cc3)n3nc(CCn4c(C)nc5ccccc54)nc3c2cc1OC,26.5,–
COc1ccc(CNC(=O)Cc2coc3ccc(C(C)C)cc23)cc1,3.71,–
Cn1c(SCC(=O)N2CCCc3ccccc32)ncc(C(=O)Nc2ccc(F)cc2)c1=O,-15.9,–
Cc1nn(C(C)C(=O)NCCc2ccccc2)c(=O)c2c1sc1ccccc12 (stereo not drawn),78.3,–
O=C(NCc1ccc(F)cc1)c1ccc(Cn2c(SCc3ccc(F)cc3)nc3cccnc32)cc1,-5.12,–
Cc1cc(F)ccc1NC1(c2ccccc2)C(=O)c2ccccc2C1=O,-6.15,–
COc1ccc(N2CCN(S(=O)(=O)c3ccc(-c4coc(C)n4)cc3)CC2)cc1,-0.187,–
COc1ccc(Nc2ncc3c(n2)CCN(C(=O)OC(C)(C)C)C3)cc1,-0.4,–
O=C(CCc1nc(CN2CCN(S(=O)(=O)c3ccc(Cl)cc3)CC2)no1)N1CCCCC1,8.4,–
COc1cccc(Cn2c(SCc3ccc(C(=O)N4CCC(C)CC4)cc3)nc3ccncc32)c1,72.3,–
CCc1cccc(C)c1NS(=O)(=O)c1ccc(-c2cc(C)no2)s1,3.74,–
Cc1cc(OCC(=O)NCC2(N(C)C)CCCCC2)cc(C)c1Cl,-9.9,–
COc1ccc(C)cc1NC(=O)COCc1cc(-c2cccs2)on1,3.35,–
